Assay results from PubChem BioAssay (NCATS).
Where “and” joins values, the source holds several entries; their conditions need not be identical. Equal values may be shown once. Inconclusive results are not listed. Where a call stands in place of a potency, no number is given. Some structures have more than one record in an assay (separate samples or runs), and their calls can disagree. Calls of active or inactive are those of the source. Unless noted, the call rests on the fitted dose curve; in most records, active means well fitted curve in the direction sought with a large enough effect; inconclusive means small, poorly fitted or top-dose-only effect, or another doubt; inactive means no such curve, though single readings can be large; an effect the other way counts as inactive or inconclusive.

Columns and labels:
[1] = biological target: Guanine nucleotide-binding protein G(i) subunit alpha-1 (Homo sapiens) (UniProt P63096); experiment: qHTS Assay for Inhibitors of RGS12 GoLoco Motif Activity (Green Fluorophore) (AID 879);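 further: negative values mean loss of peptide binding seen as reduced polarization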
Chain of Guanine nucleotide-binding protein G(i) subunit alpha-1 (Homo sapiens) (P63096 whole entry, looked up): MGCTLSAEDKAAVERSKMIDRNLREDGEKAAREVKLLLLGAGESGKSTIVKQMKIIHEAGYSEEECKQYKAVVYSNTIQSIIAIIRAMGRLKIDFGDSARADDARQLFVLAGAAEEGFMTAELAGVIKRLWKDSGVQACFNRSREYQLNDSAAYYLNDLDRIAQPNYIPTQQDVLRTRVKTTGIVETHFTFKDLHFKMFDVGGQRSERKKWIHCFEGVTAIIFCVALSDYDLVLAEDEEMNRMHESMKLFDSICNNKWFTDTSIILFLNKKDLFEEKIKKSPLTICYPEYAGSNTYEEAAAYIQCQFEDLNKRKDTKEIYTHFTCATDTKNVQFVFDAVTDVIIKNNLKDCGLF
In short: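 A drop in FITC polarization marked displacement of the FITC-tagged RGS12 GoLoco peptide (10 nM) from Gαi1 (50 nM). Compounds were incubated 10 min at room temperature in Tris pH 7.5 buffer containing 150 mM NaCl, 0.1 mM GDP and 0.05% NP40; unlabeled peptide titration served as control.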

[2] = biological target: Cytochrome P450 3A4 (Homo sapiens) (UniProt P08684); experiment: qHTS Assay for Inhibitors and Substrates of Cytochrome P450 3A4 (AID 884); further: nearly all actives have a fitted effect of over 50% in size; further: potency means the concentration at half of the fitted maximal effect
Chain of Cytochrome P450 3A4 (Homo sapiens) (P08684 whole entry, looked up): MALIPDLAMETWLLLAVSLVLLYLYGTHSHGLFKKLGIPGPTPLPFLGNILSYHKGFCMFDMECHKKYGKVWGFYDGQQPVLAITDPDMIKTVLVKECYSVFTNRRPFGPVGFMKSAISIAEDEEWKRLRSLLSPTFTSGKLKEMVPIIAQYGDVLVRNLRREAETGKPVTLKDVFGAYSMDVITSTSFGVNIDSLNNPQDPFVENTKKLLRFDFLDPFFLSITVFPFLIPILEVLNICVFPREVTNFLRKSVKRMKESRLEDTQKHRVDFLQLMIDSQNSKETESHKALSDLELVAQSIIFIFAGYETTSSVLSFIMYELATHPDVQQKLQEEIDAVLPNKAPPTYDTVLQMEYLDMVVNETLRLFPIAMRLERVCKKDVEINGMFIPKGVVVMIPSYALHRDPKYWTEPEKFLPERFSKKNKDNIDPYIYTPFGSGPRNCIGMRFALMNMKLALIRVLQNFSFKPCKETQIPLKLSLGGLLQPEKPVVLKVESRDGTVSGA
In short: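 Luminescent readout of luciferin produced by CYP3A4 (20 nM) dealkylation of Luciferin-PPXE, 25 uM (its KM). NADPH-driven reaction ran 60 min at RT after 10 min compound preincubation; data scaled to 57 uM ketoconazole as 100% inhibition.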

[3] = qHTS Assay for Identification of Small Molecule Antagonists for NFkB Signaling Pathway (AID 895; active means well fitted inhibition curve with a large enough effect in the signal ratio, with a control signal flat, not every such curve was filed as active; the % refers to the signal ratio; further: potency means the concentration at half of the fitted maximal effect)
In short: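 Beta-lactamase reporter read-out (460 and 530 nm emission ratio, 405 nm excitation, 2 hrs substrate loading RT) after 5 hr stimulation with 10 pM TNF alpha in compound-treated NFkB-bla ME-180 cells in low-serum medium.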

[4] = Confirmation and Secondary Assay for Modulators of Hemoglobin Beta Chain Splicing at IVS2 654 locus (AID 910);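 further: HeLa cells stably carrying EGFP split by mutant beta-globin IVS2-654 intron; per-well total GFP intensity by laser scanning cytometry after 2-day treatment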
In short: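 Readout: per-well total peak green fluorescence (488 nm ex, 500–520 nm em) from objects 5–250 µm, reflecting correct splicing of an EGFP-654 reporter. Compounds were applied for 2 days at 37 °C to overnight-plated HeLa EGFP-654 cells; controls were DMSO and 500 nM IVS2-654 PNA.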

[5] = qHTS Assay for Identification of Small Molecule Agonists for Hypoxia Response Element Signaling Pathway (AID 914; active means well fitted activation curve with a large enough effect in the signal ratio, with a control signal flat, not every such curve was filed as active; the % refers to the signal ratio); details: ME-180 (cervical carcinoma) HRE-bla reporter, beta-lactamase ratio, CoCl2, 17 h; stronger effect = higher value
In short: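 In Opti-MEM containing 0.5% dialyzed FBS and 10 mM HEPES, ME-180 HRE-bla cells received a compound titration and EC50 CoCl2. They were incubated 17 hours, then CCF4-loaded 2.5 hours at room temperature before ratio reading.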

[6] = qHTS Assay for Identification of Small Molecule Agonists for Thrombopoietin (TPO) Signaling Pathway (AID 917)
In short: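 Luciferase reporter (Glycoprotein IIb promoter) in IL-3-deprived Ba/F3 cells carrying human TPO receptor; compounds co-added with 26 pM TPO, incubated 24 h, 37 C. Steadylite luminescence measured after 10 min.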

[7] = Confirmation and Secondary Assay for Modulators of Hemoglobin Beta Chain Splicing at IVS2 705 locus (AID 930);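 further: HeLa cells stably expressing the EGFP-705 splicing reporter; GFP fluorescence per well restored by corrected splicing of the IVS2-705 intron in EGFP; series mostly up to about 46 µM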
In short: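 Per-well GFP, captured at 1 x 8 µm resolution with 488 nm excitation, served as the read-out for HeLa EGFP-705 cells incubated 2 days with test compound versus DMSO.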

[8] = biological target: Muscarinic acetylcholine receptor M1 (Rattus norvegicus) (UniProt P08482); experiment: qHTS Assay for Antagonists of Acetylcholine Muscarinic M1 Receptor: Kinetic Measurement of Intracellular Calcium Response (AID 943); further: nearly all actives have a fitted effect of over 75% in size; further: potency means the concentration at half of the fitted maximal effect
Chain of Muscarinic acetylcholine receptor M1 (Rattus norvegicus) (P08482 whole entry, looked up): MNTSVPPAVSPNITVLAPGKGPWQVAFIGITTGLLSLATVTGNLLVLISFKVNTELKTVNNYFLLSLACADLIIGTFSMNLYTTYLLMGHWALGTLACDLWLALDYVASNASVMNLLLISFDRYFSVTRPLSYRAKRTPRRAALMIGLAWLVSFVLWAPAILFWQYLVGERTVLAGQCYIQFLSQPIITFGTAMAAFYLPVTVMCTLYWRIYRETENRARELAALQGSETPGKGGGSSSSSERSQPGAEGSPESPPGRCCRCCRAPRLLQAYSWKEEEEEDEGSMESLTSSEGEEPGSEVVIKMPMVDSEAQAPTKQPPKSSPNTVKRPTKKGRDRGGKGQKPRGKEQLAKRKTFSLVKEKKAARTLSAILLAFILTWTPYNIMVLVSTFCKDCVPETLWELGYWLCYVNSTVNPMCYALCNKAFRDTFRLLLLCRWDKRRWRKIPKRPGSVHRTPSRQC
In short: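 Antagonism is measured as inhibition of the carbachol-evoked calcium rise in CHO cells transfected with rat M1. Cells are dye-loaded, exposed to compound for 10 min, then stimulated with 100 nM carbachol (EC80).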

[9] = biological target: Pyruvate kinase (Leishmania mexicana) (UniProt Q27686); experiment: qHTS Validation Assay for Inhibitors of Leishmania Mexicana Pyruvate Kinase (AID 945)
Chain of Pyruvate kinase (Leishmania mexicana) (Q27686 2-499 E452W): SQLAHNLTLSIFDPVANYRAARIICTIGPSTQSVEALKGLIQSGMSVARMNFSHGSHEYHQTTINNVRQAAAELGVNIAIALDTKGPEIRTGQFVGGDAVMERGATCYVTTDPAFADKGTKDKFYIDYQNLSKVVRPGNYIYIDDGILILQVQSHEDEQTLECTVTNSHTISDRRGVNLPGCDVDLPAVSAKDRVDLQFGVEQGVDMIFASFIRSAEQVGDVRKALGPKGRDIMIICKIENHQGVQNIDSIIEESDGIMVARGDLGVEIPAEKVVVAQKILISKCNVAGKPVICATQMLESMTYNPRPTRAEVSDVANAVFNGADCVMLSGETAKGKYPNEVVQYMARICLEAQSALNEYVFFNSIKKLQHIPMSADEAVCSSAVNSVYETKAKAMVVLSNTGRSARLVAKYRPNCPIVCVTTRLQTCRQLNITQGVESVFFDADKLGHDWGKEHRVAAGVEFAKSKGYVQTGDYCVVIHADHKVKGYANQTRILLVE
In short: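 An endpoint luciferase assay: 0.2 nM LmPYK E451W turns over 0.5 mM PEP with 0.1 mM ADP for 1 h at room temperature, pH 7.2, before PKLight addition. Values are normalized to DMSO-only wells.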

[10] = biological target: Pyruvate kinase PKM (Homo sapiens) (UniProt P14618); experiment: qHTS Assay for Activators of Human Muscle Pyruvate Kinase (AID 954; active means well fitted curve in the direction sought with a large enough effect, not every such curve was filed as active)
Chain of Pyruvate kinase PKM (Homo sapiens) (P14618 whole entry, looked up): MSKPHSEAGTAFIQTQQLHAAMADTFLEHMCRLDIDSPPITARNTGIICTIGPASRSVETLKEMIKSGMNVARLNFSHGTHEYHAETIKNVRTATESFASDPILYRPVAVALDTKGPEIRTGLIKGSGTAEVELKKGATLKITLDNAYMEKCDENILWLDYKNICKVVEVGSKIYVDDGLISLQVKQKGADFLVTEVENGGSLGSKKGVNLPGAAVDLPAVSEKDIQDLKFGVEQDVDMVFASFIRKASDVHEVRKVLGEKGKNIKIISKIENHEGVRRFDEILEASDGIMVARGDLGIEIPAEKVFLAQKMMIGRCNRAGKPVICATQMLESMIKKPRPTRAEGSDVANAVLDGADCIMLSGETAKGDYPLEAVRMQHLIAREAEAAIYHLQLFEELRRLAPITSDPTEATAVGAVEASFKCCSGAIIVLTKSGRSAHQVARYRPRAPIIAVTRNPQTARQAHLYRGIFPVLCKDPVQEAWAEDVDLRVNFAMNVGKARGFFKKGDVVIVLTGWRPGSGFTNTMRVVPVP
In short: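 A coupled luminescent readout tracked ATP made from ADP by purified PKM2. Final conditions included 0.1 nM enzyme, PEP and ADP at 0.5 and 0.1 mM, pH 7.2 imidazole buffer with BSA, and a one-hour room-temperature reaction.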

[11] = biological target: Alpha-galactosidase (Coffea arabica) (UniProt Q42656); experiment: Counterscreen for Glucocerebrosidase Inhibitors: qHTS Assay for Coffee Bean alpha-Galactosidase at pH 4.5 (AID 957); further: series mostly up to about 77 µM
Chain of Alpha-galactosidase (Coffea arabica) (Q42656 whole entry, looked up): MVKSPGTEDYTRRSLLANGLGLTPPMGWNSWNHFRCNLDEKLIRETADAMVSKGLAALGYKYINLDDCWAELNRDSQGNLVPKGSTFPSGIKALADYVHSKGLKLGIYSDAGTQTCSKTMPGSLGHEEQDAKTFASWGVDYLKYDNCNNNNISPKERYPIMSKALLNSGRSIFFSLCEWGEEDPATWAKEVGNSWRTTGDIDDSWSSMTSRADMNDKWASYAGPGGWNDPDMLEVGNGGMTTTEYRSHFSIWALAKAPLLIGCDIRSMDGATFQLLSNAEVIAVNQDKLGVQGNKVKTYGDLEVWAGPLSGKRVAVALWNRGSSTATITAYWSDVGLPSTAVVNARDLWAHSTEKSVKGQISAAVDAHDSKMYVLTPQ
In short: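 Enzyme is added first (2 nM final), then compounds titrated from 0.7 nM to 77 uM, then 80 uM 4-methylumbelliferyl alpha-D-galactopyranoside; after 20 min at room temperature a pH 10 NaOH/glycine stop precedes fluorescence reading at 365/440 nm.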

[12] = biological target: Cytochrome P450 2C9 (Homo sapiens) (UniProt P11712); experiment: qHTS Assay for Inhibitors and Substrates of Cytochrome P450 2C9 (AID 883); further: nearly all actives have a fitted effect of over 60% in size; further: potency means the concentration at half of the fitted maximal effect
Chain of Cytochrome P450 2C9 (Homo sapiens) (P11712 whole entry, looked up): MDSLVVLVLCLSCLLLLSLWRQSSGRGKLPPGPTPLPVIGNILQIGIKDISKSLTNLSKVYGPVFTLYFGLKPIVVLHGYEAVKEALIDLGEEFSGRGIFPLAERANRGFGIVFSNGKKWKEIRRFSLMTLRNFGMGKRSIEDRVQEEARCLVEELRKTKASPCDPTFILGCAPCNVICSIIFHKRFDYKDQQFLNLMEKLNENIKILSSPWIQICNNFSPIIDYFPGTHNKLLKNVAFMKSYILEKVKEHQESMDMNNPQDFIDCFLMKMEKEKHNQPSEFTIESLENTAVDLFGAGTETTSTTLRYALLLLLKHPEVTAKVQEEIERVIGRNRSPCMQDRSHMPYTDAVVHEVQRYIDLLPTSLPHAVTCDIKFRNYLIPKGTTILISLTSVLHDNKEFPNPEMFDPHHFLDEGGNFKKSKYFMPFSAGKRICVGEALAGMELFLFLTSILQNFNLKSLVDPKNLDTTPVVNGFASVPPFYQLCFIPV
In short: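 Inhibition of CYP2C9 is scored as loss of luminescence, with 57uM sulphaphenazole defining 100% inhibition. Substrate Luciferin-H is used at 100uM, equal to its KM; enzyme at 10nM in 25mM KPO4, 60 min at 37C with NADPH regeneration.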

[13] = biological target: Cytochrome P450 2C19 (Homo sapiens) (UniProt P33261); experiment: qHTS Assay for Inhibitors and Substrates of Cytochrome P450 2C19 (AID 899); further: nearly all actives have a fitted effect of over 60% in size; further: potency means the concentration at half of the fitted maximal effect
Chain of Cytochrome P450 2C19 (Homo sapiens) (P33261 whole entry, looked up): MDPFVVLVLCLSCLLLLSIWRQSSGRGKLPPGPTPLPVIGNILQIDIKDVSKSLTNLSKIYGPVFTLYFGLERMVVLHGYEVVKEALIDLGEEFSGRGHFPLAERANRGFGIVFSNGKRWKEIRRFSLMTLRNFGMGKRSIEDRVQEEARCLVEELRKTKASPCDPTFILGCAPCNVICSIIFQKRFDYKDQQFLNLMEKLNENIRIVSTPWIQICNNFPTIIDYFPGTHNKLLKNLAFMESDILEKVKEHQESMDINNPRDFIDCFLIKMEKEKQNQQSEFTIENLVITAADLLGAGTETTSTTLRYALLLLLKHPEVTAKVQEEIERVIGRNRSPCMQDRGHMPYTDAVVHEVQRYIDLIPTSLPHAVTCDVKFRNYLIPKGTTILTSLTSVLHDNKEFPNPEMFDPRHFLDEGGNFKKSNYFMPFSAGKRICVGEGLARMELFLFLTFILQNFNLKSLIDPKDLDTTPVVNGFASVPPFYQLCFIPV
In short: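 5nM enzyme + 10uM Luciferin-H EGE (=KM), 50mM KPO4; cpd pin-transferred, 10 min 37C; NADPH regen, 60 min 37C; stopped w/ luciferin detection reagent, 20 min; luminescence. Normalized to 57uM ketoconazole (AC100).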

[14] = qHTS Assay for Identification of Small Molecule Antagonists for Thrombopoietin (TPO) Signaling Pathway (AID 918); details: TPO-dependent cell signaling reporter, antagonist mode; further: potency means the concentration at half of the fitted maximal effect; nearly all actives have a fitted effect of over 60% in size
In short: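 Inhibitors of TPO signaling are sought by stimulating IL-3-starved murine Ba/F3 cells (human TPO receptor, Glycoprotein IIb-driven luciferase) with TPO at its EC50 of 26 pM alongside compound. After 24 hrs at 37 C, reporter luminescence is measured.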

Structure (SMILES) | outcome [1] | Potency [2] | Potency [3] | Potency [4] | activation [5] | outcome [6] | outcome [7] | Potency [8] | outcome [9] | outcome [10] | outcome [11] | Potency [12] | Potency [13] | Potency [14]
NCCc1c[nH]c2ccccc12 | inactive | inactive | 12.6 µM (active) | inactive | -27.7% (inactive) | inactive | inactive | inactive | inactive | inactive | inactive | – | – | –
C#CCOC(=O)C1=CCCN(C)C1 | inactive | – | – | – | – | – | – | inactive | inactive | inactive | inactive | – | – | –
O=C(O)Cc1cnc[nH]1 | inactive | – | – | – | 7.21% (inactive) | inactive | – | – | inactive | inactive | inactive | – | – | –
Cn1cnc(CCN)c1 | inactive | – | inactive | – | – | inactive | – | inactive | inactive | inactive | inactive | inactive | inactive | –
CCCN1CCO[C@@H]2c3cc(O)ccc3OC[C@H]21 | inactive | – | inactive | – | – | inactive | – | – | inactive | inactive | inactive | – | inactive | –
O=C1CCCN1CC#CCN1CCCC1 | inactive | inactive | inactive | inactive | – | inactive | inactive | inactive | inactive | inactive | inactive | inactive and 2 µM (active) | 0.158 µM (active) | –
C[C@@H]1O[C@H](C[N+](C)(C)C)C[C@H]1O | inactive | – | inactive | – | – | inactive | – | inactive | inactive | inactive | inactive | – | – | –
Clc1cnc(Oc2ccc(Oc3ncc(Cl)cc3Cl)cc2)c(Cl)c1 | inactive | – | – | – | – | inactive | – | – | inactive | inactive | inactive | inactive | – | –
COc1ccc2c(c[n+](C)c3c4cc5c(cc4ccc23)OCO5)c1OC | inactive | – | 11.2 µM (active) | – | – | – | – | inactive | inactive | inactive | inactive | – | – | 2 µM (active)
Cc1c(C(=O)c2cccc3ccccc23)c2cccc3c2n1[C@H](CN1CCOCC1)CO3 | inactive | – | – | – | – | – | – | – | inactive | inactive | inactive | – | – | 12.6 µM (active)
CC1=NN=C(c2ccc(N)cc2)c2cc3c(cc2C1)OCO3 | inactive | – | – | – | – | inactive | – | – | inactive | inactive | inactive | 1.26 µM (active) | 7.94 µM (active) | –
NCCc1c[nH]c2ccc(O)cc12 | inactive | – | inactive | – | 17.2% (inactive) and 2.69% (inactive) | inactive | – | – | inactive | inactive | inactive | – | – | –
CCCN1CCC[C@H](c2cccc(O)c2)C1 | inactive | – | – | – | – | inactive | – | – | inactive | inactive | inactive | – | – | –
Cc1nc(-c2ccc(-c3ccc(C(=O)N4CCc5cc6c(cc54)C4(CCN(C)CC4)CO6)cc3)c(C)c2)no1 | inactive | – | – | – | – | – | – | – | inactive | inactive | inactive | 7.94 µM (active) | 3.98 µM (active) | 12.6 µM (active)
CC(C)Oc1cccnc1N(C)C1CCN(Cc2ccccc2)CC1 | inactive | – | – | – | -11.6% (inactive) | inactive | – | – | inactive | inactive | inactive | – | – | –
Cc1nccc2c1[nH]c1ccccc12 | inactive | 3.98 µM (active) | – | inactive | – | inactive | inactive | – | inactive | inactive | inactive | inactive | inactive | –
C[C@]12N[C@H](Cc3ccccc31)c1ccccc12 | inactive | – | inactive | – | – | inactive | – | – | inactive | inactive | inactive | – | – | –
CNCCc1c[nH]c2ccc(O)cc12 | inactive | inactive | inactive | – | – | inactive | – | inactive | inactive | inactive | inactive | – | – | –
CN[C@@H]1C[C@@H](c2ccc(Cl)c(Cl)c2)c2ccccc21 | inactive | – | 8.91 µM (active) | – | – | – | – | 2.24 µM (active) | inactive | inactive | inactive | – | – | 12.6 µM (active)
CCCCc1ccc(C(=O)O)nc1 | inactive | inactive | – | – | – | – | – | – | inactive | inactive | inactive | inactive | inactive | –
NC(=NCCC[C@H](N)C(=O)O)N[N+](=O)[O-] | inactive | – | inactive | – | – | inactive | – | inactive | inactive | inactive | inactive | – | – | –
CCCN(CCC)[C@@H]1CCc2ccc(O)cc2C1 | inactive | – | inactive | – | – | inactive | – | 5.01 µM (active) and 282 nM (active) | inactive | inactive | inactive | inactive | – | –
NCc1cc(=O)[nH]o1 | inactive | – | – | – | – | inactive | – | inactive | inactive | inactive | inactive | – | inactive | –
